Calls of active or inactive are those of the source. Unless noted, no rule for the calls is given here.
Key:
[1] = tested on: Wnt5a (protein binding on small-molecule microarray); assay: Wnt5a binders on small-molecule microarray, primary screen, biophysical, 635/667 nm fluorescence (AID 1142); settings: 635 nm fluorescence, higher = more signal;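 also: fluorescence read at 667 nm with signal to noise per printed feature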
[2] = cell viability in Huh7 cells, primary screen, cytotoxicity control for HCV replication inhibitor project, CellTiter-Glo luminescence, basal, 48 h (AID 1143); settings: Huh7 HCV replicon, higher = more signal, called active from +8 up or from −8 down;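 also: Huh7 hepatoma cells carrying a hepatitis C replication reporter with no stimulus; test concentration not given here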
[3] = P. aeruginosa biofilm formation inhibitors, primary screen, PAO1 strain, BacTiter-Glo luminescence, LB-PBS (AID 1144); settings: 12 h, higher = more signal
[4] = CREB reporter modulators without forskolin, primary screen, cell-based, PC12, CRE-LacZ reporter, unstimulated (AID 1145); settings: no forskolin, luminescence, 4.5 h, higher = more signal, called active from +8 up or from −8 down
[5] = CREB reporter modulators under forskolin, primary screen, cell-based, PC12, CRE-LacZ reporter, forskolin-stimulated (AID 1146); settings: luminescence, 4.5 h, higher = more signal, called active from +8 up or from −8 down;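 also: PC12 cells with 6xCRE LacZ reporter stimulated by forskolin 10 µM; beta-galactosidase reporter signal reflecting CREB driven transcription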
[6] = molecular target: Streptavidin (Streptomyces avidinii) (UniProt P22629); assay: streptavidin binders on small-molecule microarray, primary screen, artefact control for SMM compound annotation, biophysical, 635/667 nm fluorescence (AID 1147); settings: streptavidin binding, higher = more signal;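 also: signal reflects streptavidin binding to arrayed compounds as a control protein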
Sequence of Streptavidin (Streptomyces avidinii) (P22629 whole entry, looked up): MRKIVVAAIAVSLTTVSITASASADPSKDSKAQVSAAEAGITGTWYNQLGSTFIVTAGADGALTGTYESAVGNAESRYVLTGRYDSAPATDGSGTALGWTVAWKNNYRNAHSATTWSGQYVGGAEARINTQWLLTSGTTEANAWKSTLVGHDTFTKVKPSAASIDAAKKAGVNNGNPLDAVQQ

[7] = small-molecule binders of probe aInhba, primary screen, biochemical, small-molecule microarray, 635/667 nm fluorescence (AID 1148); settings: higher = more signal;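 also: score merges 667nm spot fluorescence with signal-to-noise for antibody binding to printed compounds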
Torsin-1A (Homo sapiens) [8] = molecular target: Torsin-1A (Homo sapiens) (UniProt O14656); assay: torsin A binders from cell lysate, primary screen, small-molecule microarray, wild-type, 635/667 nm (AID 1149); settings: COS7 hTOR1A-WT lysate, 635 nm fluorescence, higher = more signal
Sequence of Torsin-1A (Homo sapiens) (O14656 whole entry, looked up): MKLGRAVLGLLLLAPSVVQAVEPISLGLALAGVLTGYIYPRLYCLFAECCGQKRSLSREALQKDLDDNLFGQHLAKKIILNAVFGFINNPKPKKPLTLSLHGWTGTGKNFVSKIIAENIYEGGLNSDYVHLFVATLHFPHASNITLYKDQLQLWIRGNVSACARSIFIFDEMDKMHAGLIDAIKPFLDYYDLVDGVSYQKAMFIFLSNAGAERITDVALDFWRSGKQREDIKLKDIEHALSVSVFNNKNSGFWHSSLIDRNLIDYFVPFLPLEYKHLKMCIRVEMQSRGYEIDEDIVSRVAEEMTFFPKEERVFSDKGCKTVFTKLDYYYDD

Torsin-1A (Homo sapiens) [9] = molecular target: Torsin-1A (Homo sapiens) (UniProt O14656); assay: small-molecule binders of mutant TOR1A in lysate, primary screen, cell lysate, small-molecule microarray, COS7 lysate, 635/667 nm fluorescence (AID 1150); settings: COS7 hTOR1A mutant lysate, 635 nm fluorescence, higher = more signal;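 also: score pools 667 nm emission and signal to noise measuring lysate protein binding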
[10] = tested on: Sonic hedgehog protein (Shh); assay: small-molecule binders of Shh protein, primary screen, biochemical, small-molecule microarray, 635/667 nm fluorescence (AID 1151); settings: small-molecule microarray binding, 635 nm fluorescence; higher = more signal;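 also: Shh protein binding to compounds spotted on small-molecule microarray slides; score combines spot fluorescence intensity with signal-to-noise across triplicate slides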
[11] = E. coli DRC41 culture turbidity changes, primary screen, E. coli filamentation inducer project, strain DRC41, OD650, 48 h (AID 1152);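 also: E. coli MC1000 strain DRC41 lacking acrAB efflux pump and sulA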; settings: E. coli DRC41 (acrAB sulA), higher = more signal, called active from +8 up or from −8 down
[12] = small-molecule binders of probe aLefty1, primary screen, biochemical, small-molecule microarray, 635/667 nm fluorescence (AID 1153); settings: higher = more signal;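 also: score merges spot fluorescence with signal-to-noise ratio from the scanned slide images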
[13] = PSAC antagonists in infected red cells, primary screen, cell-based, P. falciparum Indochina, OD700, 1 h (AID 1154); settings: P. falciparum Indochina infected RBC osmotic lysis, higher = more signal, called active from +8 up or from −8 down
[14] = PSAC antagonists in infected red cells, primary screen, cell-based, P. falciparum Indochina, OD700, 2 h (AID 1155);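 also: lysis reports solute entry through the parasite surface anion channel PSAC; channel blockers reduce lysis of infected cells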; settings: P. falciparum Indochina infected erythrocytes, osmotic lysis OD700; higher = more signal, called active from +8 up or from −8 down
[15] = osmotic lysis modulators in infected erythrocytes, primary screen, PSAC antagonist project, cell-based, P. falciparum Indochina, OD700, 3 h (AID 1156); settings: higher = more signal, called active from +8 up or from −8 down
[16] = PSAC antagonists in infected red cells, primary screen, cell-based, P. falciparum Indochina, OD700, 18 h (AID 1157); settings: P. falciparum Indochina infected erythrocytes, osmotic lysis OD700, 18 h; higher = more signal, called active from +8 up or from −8 down
[17] = modulators of S6 phosphorylation in cells, primary screen, cell-based, A549, cytoblot, luminescence, serum-stimulated (AID 1158); settings: A549 phospho-S6 cytoblot, 5 h, higher = more signal;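 also: serum-stimulated A549 lung adenocarcinoma cells; signal is phosphorylated S6 detected by cytoblot immunostaining with HRP secondary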
[18] = molecular target: NADPH oxidase 2 (Homo sapiens) (UniProt P04839); assay: NOX2-dependent H2O2 signal modulators, primary screen, NOX inhibitor project, cell-based, HEK293-NOX2, PMA-stimulated, Amplex Red fluorescence (AID 1159); settings: 45 min, higher = more signal, called active from +8 up or from −8 down; also: test concentration not given here
Sequence of NADPH oxidase 2 (Homo sapiens) (P04839 whole entry, looked up): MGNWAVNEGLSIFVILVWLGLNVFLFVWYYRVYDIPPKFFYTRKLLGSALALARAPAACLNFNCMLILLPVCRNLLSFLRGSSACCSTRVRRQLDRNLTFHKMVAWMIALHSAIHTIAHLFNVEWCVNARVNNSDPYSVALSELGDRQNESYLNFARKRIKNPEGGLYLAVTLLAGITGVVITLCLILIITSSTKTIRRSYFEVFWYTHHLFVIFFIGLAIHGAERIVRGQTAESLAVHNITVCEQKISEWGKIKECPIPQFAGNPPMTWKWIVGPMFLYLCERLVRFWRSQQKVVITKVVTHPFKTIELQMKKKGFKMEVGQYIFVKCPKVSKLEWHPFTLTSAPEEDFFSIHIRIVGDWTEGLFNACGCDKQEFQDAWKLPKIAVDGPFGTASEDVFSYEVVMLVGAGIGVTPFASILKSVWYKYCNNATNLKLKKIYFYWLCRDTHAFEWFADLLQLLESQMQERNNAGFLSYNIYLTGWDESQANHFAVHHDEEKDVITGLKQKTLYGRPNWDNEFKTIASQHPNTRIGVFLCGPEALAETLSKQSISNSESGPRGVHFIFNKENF

[19] = molecular target: NADPH oxidase 4 (Homo sapiens) (UniProt Q9NPH5); assay: NOX4-dependent H2O2 signal modulators, primary screen, NOX inhibitor project, cell-based, HEK293-NOX4, tetracycline-induced, Amplex Red fluorescence (AID 1160); settings: 45 min, higher = more signal, called active from +8 up or from −8 down
Sequence of NADPH oxidase 4 (Homo sapiens) (Q9NPH5 whole entry, looked up): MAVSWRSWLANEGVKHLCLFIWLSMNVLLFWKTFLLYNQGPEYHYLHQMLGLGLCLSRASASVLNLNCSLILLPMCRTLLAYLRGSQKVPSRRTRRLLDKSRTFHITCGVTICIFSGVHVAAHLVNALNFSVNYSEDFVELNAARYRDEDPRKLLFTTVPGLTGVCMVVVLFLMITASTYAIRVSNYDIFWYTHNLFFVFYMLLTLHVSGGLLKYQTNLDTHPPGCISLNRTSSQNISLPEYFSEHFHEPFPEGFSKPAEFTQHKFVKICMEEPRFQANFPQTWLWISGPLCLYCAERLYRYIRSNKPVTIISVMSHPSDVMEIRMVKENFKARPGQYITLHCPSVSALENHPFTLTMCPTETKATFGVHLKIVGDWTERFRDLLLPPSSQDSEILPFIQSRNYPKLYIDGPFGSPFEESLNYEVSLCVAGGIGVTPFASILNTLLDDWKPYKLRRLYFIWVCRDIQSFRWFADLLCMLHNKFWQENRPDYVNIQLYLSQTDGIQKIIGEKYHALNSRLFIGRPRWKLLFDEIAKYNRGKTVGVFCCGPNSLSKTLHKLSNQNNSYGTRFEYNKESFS

[20] = molecular target: NADPH oxidase 5 (Homo sapiens) (UniProt Q96PH1); assay: NOX5-dependent H2O2 signal modulators, primary screen, NOX inhibitor project, cell-based, HEK293-NOX5, Amplex Red fluorescence (AID 1161); settings: HEK293-NOX5, ionomycin, 45 min, higher = more signal
Sequence of NADPH oxidase 5 (Homo sapiens) (Q96PH1 whole entry, looked up): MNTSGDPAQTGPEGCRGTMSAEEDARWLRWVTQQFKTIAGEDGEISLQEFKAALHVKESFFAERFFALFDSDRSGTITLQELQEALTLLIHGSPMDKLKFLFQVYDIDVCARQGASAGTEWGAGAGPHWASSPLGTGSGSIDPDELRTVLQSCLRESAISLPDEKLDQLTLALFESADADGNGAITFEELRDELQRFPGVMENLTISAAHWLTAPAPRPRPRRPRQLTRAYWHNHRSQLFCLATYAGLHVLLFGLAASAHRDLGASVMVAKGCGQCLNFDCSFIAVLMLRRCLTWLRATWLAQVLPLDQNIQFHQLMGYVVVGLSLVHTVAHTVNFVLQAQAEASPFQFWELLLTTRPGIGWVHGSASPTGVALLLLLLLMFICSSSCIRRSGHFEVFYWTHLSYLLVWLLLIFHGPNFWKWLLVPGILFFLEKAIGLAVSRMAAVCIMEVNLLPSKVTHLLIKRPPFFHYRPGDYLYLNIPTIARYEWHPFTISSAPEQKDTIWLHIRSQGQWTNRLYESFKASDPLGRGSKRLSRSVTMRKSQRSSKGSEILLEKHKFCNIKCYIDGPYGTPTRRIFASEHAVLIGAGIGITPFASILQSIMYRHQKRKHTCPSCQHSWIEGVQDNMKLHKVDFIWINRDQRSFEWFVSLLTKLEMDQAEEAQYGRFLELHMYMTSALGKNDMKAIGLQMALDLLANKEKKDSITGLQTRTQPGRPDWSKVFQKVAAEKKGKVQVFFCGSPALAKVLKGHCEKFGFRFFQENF

Row | SMILES | composite z-score [1] | z-score [2] | z-score [3] | z-score [4] | z-score [5] | composite z-score [6] | composite z-score [7] | composite z-score (Torsin-1A (Homo sapiens) [8]) | composite z-score (Torsin-1A (Homo sapiens) [9]) | composite z-score [10] | z-score [11] | composite z-score [12] | z-score [13] | z-score [14] | z-score [15] | z-score [16] | z-score [17] | z-score [18] | z-score [19] | z-score [20]
1 | CCCCCC1=C2CNC(CC(C)C)(C(=O)OC)C=C2C(C)C1=O (stereo not given) | -0.025 | -0.575 (inactive) | 0.661 (inactive) | 0.0041 (inactive) | 0.728 (inactive) | 0.428 | 0.0668 | -0.276 | -0.207 | -0.242 | -1.07 (inactive) | 0.172 | 1.5 (inactive) | -0.602 (inactive) | 0.836 (inactive) | 0.347 (inactive) | -0.245 | -0.0792 (inactive) | -0.636 (inactive) | -2.61
2 | C=CCC(OC(C)=O)[C@@H]1[C@@H](N(Cc2ccc(-c3ccccc3)cc2)C(=O)c2cccc3ccccc23)c2cc(OCCCO)ccc2N1C(=O)Cc1ccc(OC)cc1 (stereo not given in full) | 0.0948 | -1.62 (inactive) | 0.0108 (inactive) | 0.498 (inactive) | -0.117 (inactive) | 0.0251 | -0.0346 | -0.476 | 0.127 | 0.586 | -1.17 (inactive) | 0.568 | 0.53 (inactive) | 0.525 (inactive) | 0.375 (inactive) | 0.211 (inactive) | -0.0451 | -0.248 (inactive) | -0.0822 (inactive) | -2.28
3 | COCCOC(=O)N1C(=O)[C@@]2(c3cc(C#Cc4ccc(OC)cc4)ccc31)[C@H](c1ccc(OCCO)cc1)N1[C@H](c3ccccc3)[C@H](c3ccccc3)OC(=O)[C@H]1[C@@H]2C(=O)NC[C@H](O)c1ccccc1 | 0.316 | -1.07 (inactive) | -0.367 (inactive) | -0.463 (inactive) | 0.003 (inactive) | 0.769 | 0.0301 | 0.677 | 0.603 | 1.5 | -0.0906 (inactive) | 0.257 | 4.14 (inactive) | 2.07 (inactive) | 0.0276 (inactive) | 1.24 (inactive) | -0.539 | 1.27 (inactive) | 0.708 (inactive) | 1.11
4 | O=C1O[C@@H](c2ccccc2)[C@@H](c2ccccc2)N2[C@@H](c3ccccc3OCCO)[C@]3(C(=O)Nc4ccc(C#CCCO)cc43)[C@@H](C(=O)NC[C@H](O)c3ccccc3)[C@H]12 | 0.381 | -0.908 (inactive) | 0.191 (inactive) | -0.402 (inactive) | 0.717 (inactive) | 1.63 | 1.17 | 1.49 | 1.86 | 1.94 | 0.54 (inactive) | 1.63 | 1.54 (inactive) | 0.913 (inactive) | -1.33 (inactive) | 1.28 (inactive) | -0.471 | 1.59 (inactive) | 0.462 (inactive) | 0.689
5 | O=C(NCCN1CCOCC1)[C@@H]1c2ccccc2C(=O)N(Cc2ccccc2C(F)(F)F)[C@H]1c1ccc(CO)cc1 | -0.316 | -0.0154 (inactive) | 0.151 (inactive) | 0.324 (inactive) | -1.32 (inactive) | -1.12 | -0.224 | -0.691 | 0.0912 | -0.112 | 0.736 (inactive) | -0.418 | 2.76 (inactive) | -0.191 (inactive) | 1.15 (inactive) | 0.158 (inactive) | -0.328 | 0.523 (inactive) | 0.484 (inactive) | 0.772
6 | O=C(NCC(O)CO)[C@@]1(CCS(=O)(=O)c2ccccc2)N=C(c2ccc(OCCCO)cc2)O[C@H]1c1ccccc1 (stereo not given in full) | 0.274 | -3.75 (inactive) | -0.513 (inactive) | 0.675 (inactive) | -1.04 (inactive) | 1.4 | 0.212 | 0.449 | 1.23 | -1.04 | -0.295 (inactive) | 0.419 | 25.6 (active) | 19.1 (active) | 2.38 (inactive) | 1.39 (inactive) | 1.07 | -0.356 (inactive) | 1.47 (inactive) | 1.33
7 | C=C(CCCC)/C(=C/C[C@H](OC(=O)c1ccncc1)c1ccc(OCCO)cc1)c1cnc2ccccc2c1 | 0.766 | -1.17 (inactive) | 0.15 (inactive) | 10.9 (active) | -0.574 (inactive) | 1.83 | -0.0221 | 1.03 | 0.667 | 1.4 | 0.339 (inactive) | 0.127 | 26.5 (active) | 11.9 (active) | 1.98 (inactive) | 1.31 (inactive) | -0.594 | -0.0888 (inactive) | 0.589 (inactive) | -0.964
8 | COCCOC(=O)N1C(=O)[C@@]2(c3cc(C#CCC(C(=O)OC)C(=O)OC)ccc31)[C@H](C(=O)Nc1nc3ccccc3s1)[C@H]1C(=O)O[C@H](c3ccccc3)[C@H](c3ccccc3)N1[C@@H]2c1ccc(OCCO)cc1 | 0.555 | -0.835 (inactive) | -0.00208 (inactive) | 1.71 (inactive) | 0.323 (inactive) | 0.532 | 0.79 | 1.07 | 0.596 | 2.23 | 0.836 (inactive) | 0.529 | 5.5 (inactive) | 1.77 (inactive) | 0.832 (inactive) | 1.39 (inactive) | -0.265 | 1.75 (inactive) | 1.03 (inactive) | 1.33
9 | C=CCN1Cc2ccccc2[C@H]2OC(c3ccc(OCCCO)cc3)=N[C@@]2(CCS(=O)(=O)c2ccccc2)C1=O | 1.07 | -2.3 (inactive) | 0.477 (inactive) | 1.44 (inactive) | -1.27 (inactive) | 0.22 | 0.275 | 0.695 | 1.26 | 1.28 | -0.028 (inactive) | 0.607 | 30.4 (active) | 27.2 (active) | 1.47 (inactive) | 6 (inactive) | -0.272 | -0.697 (inactive) | 1.93 (inactive) | 0.119
